IDE exosite inh = displaces the probe from the exo-site of human IDE; AID 1259349; purified IDE, FL-6b probe fluorescence polarization; active compounds read low; 17,000 compounds, 6.3% hits; z-score at 20 µM; P14735;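 active = z-score of -3 or lower, meaning strong loss of probe binding signal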;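 note: His-tagged human IDE residues 42-1019 made in E. coli with 30 nM FL-6b probe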
Hits are given with their value; ! = not active in a repeat. Shown is part of a subset that was picked to be rich in hits.

For COc1ccc(C#Cc2ccc([C@H]3[C@@H](CO)N4CCCCN(S(=O)(=O)c5ccccc5)C[C@H]34)cc2)cc1 the results were IDE exosite inh inactive.
`CCCC#Cc1ccc([C@@H]2[C@H]3CN(S(=O)(=O)Cc4ccccc4)CCCCN3[C@H]2CO)cc1` gave IDE exosite inh inactive.
`N#C[C@H]1N[C@H](CO)[C@@H]1c1ccc(-c2cccc(F)c2)cc1` gave IDE exosite inh inactive.
`CO[C@@H]1CN(C)C(=O)c2cc(NC(=O)c3cnccn3)ccc2OC[C@H](C)NC[C@H]1C` gave IDE exosite inh inactive.
For CC(C)NC(=O)N1CCCCN2[C@H](CO)[C@H](c3ccc(Br)cc3)[C@H]2C1 the results were IDE exosite inh inactive.
For O=S(=O)(c1ccc(F)cc1)N1CCCCN2[C@H](CO)[C@H](c3ccc(-c4ccccc4)cc3)[C@@H]2C1 the results were IDE exosite inh inactive.
`O=C(C1CC1)N1CC(=O)N2[C@H](CO)[C@H](c3ccc(-c4cccnc4)cc3)[C@@H]2C1` gave IDE exosite inh inactive.
`Cc1cccc(-c2ccc([C@H]3[C@H]4CN(C(=O)NC(C)C)CCCCN4[C@H]3CO)cc2)c1` gave IDE exosite inh -14.
C[C@@H](O)C#Cc1ccc([C@@H]2[C@H](CO)N3CCCCN(CC4CCOCC4)C[C@@H]23)cc1 was read as IDE exosite inh inactive.
`O=C(C1CCOCC1)N1CC(=O)N2[C@@H](CO)[C@H](c3ccc(C#CC4CCCCC4)cc3)[C@@H]2C1` gave IDE exosite inh inactive.
COc1ccccc1NC(=O)N1CCCCN2[C@H](CO)[C@H](c3ccc(C#Cc4ccccc4)cc3)[C@@H]2C1 was read as IDE exosite inh inactive.
COc1ccccc1C#Cc1ccc([C@@H]2[C@H](CO)N3CCCCN(C(=O)C4CCC4)C[C@@H]23)cc1 was read as IDE exosite inh -11.
Screening COc1cccc(-c2ccc([C@@H]3[C@H](C#N)N(C(=O)c4ccccn4)[C@H]3CO)cc2)c1 returned IDE exosite inh inactive.
O=C(CN1CCOCC1)N1CC(=O)N2[C@H](CO)[C@@H](c3ccc(-c4cccc(F)c4)cc3)[C@H]2C1 was read as IDE exosite inh inactive.
`CO[C@H]1CN(C)C(=O)c2cc(NC(=O)c3ccc(Oc4ccccc4)cc3)ccc2OC[C@H](C)NC[C@H]1C` gave IDE exosite inh -14.2!.
`O=C(C1CCCCC1)N1CC(=O)N2[C@H](CO)[C@H](c3ccc(C#CCc4ccccc4)cc3)[C@H]2C1` gave IDE exosite inh inactive.
COc1ccc(C[C@@H]2CCn3cc(nn3)COCCCNC2=O)cc1 was read as IDE exosite inh inactive.
Screening COc1cccc(-c2ccc([C@H]3[C@H](C#N)N(C(=O)Cc4ccccc4)[C@H]3CO)cc2)c1 returned IDE exosite inh -3.
Screening N#C[C@H]1[C@H](c2ccc(C#CC3CC3)cc2)[C@H](CO)N1C(=O)Cc1ccccn1 returned IDE exosite inh inactive.
`COc1ccc(C#Cc2ccc([C@H]3[C@H](CO)N4C(=O)CN(C(=O)C5CCOCC5)C[C@@H]34)cc2)cc1` gave IDE exosite inh inactive.
CCCC#Cc1ccc([C@@H]2[C@@H](CO)N3CCCCN(S(=O)(=O)CC)C[C@@H]23)cc1 was read as IDE exosite inh inactive.
For O=C(C1CC1)N1CC(=O)N2[C@H](CO)[C@@H](c3ccc(C#CCc4ccccc4)cc3)[C@@H]2C1 the results were IDE exosite inh inactive.
Cc1ccccc1-c1ccc([C@@H]2[C@@H](CO)N3CCCCN(C(=O)NC4CCCC4)C[C@H]23)cc1 was read as IDE exosite inh -14.5.
CC(C)CC#Cc1ccc([C@@H]2[C@@H](CO)N3CCCCN(C(=O)NC4CCCC4)C[C@@H]23)cc1 was read as IDE exosite inh inactive.
`N#Cc1ccc(-c2ccc(C3[C@H]4CNC[C@@H]3N4C(=O)NC3CCCCC3)cc2)cc1` (some centres undefined) gave IDE exosite inh inactive.
Screening COc1ccccc1S(=O)(=O)N1[C@@H]2CNC[C@H]1C2c1ccc(/C=C/c2ccccc2)cc1 (some centres undefined) returned IDE exosite inh -5.24!.
COc1ccc([C@@H]2CC=CC[C@@H](C)Oc3ccccc3C(=O)N(C)[C@@H](C(C)C)C(=O)N2)c(OC)c1 (mixture of isomers) was read as IDE exosite inh inactive.
Screening C[C@@H]1CCCCO[C@H](CN(C)Cc2ccncc2)[C@H](C)CN([C@H](C)CO)C(=O)c2cc(NS(=O)(=O)c3ccc(Cl)cc3)ccc2O1 returned IDE exosite inh inactive.
`O=C(c1ccccc1F)N1CC(=O)N2[C@H](CO)[C@H](c3ccc(-c4ccccc4)cc3)[C@@H]2C1` gave IDE exosite inh inactive.
`Cc1ccccc1-c1ccc([C@@H]2[C@@H](CO)N3C(=O)CN(C(=O)c4ccncc4)C[C@@H]23)cc1` gave IDE exosite inh -3.55.
`Cc1ccc(S(=O)(=O)N(C)C[C@H]2OCCCC[C@H](C)Oc3ccc(NC(=O)c4ccncc4)cc3C(=O)N([C@@H](C)CO)C[C@@H]2C)cc1` gave IDE exosite inh inactive.
O=C(c1ccccc1F)N1CC(=O)N2[C@@H](CO)[C@H](c3ccc(C#Cc4ccccc4)cc3)[C@@H]2C1 was read as IDE exosite inh -3.51.
`COc1ccc(S(=O)(=O)N2[C@@H]3CNC[C@H]2C3c2ccc(-c3cccc(OC)c3)cc2)cc1` (some centres undefined) gave IDE exosite inh inactive.
`Cc1cccc(-c2ccc([C@H]3[C@H](CO)N4CCCCN(C(=O)c5ccc6c(c5)OCO6)C[C@@H]34)cc2)c1` gave IDE exosite inh inactive.
For O=C(c1ccccn1)N1CC(=O)N2[C@H](CO)[C@@H](c3ccc(C#Cc4ccccc4)cc3)[C@H]2C1 the results were IDE exosite inh -9.4.
`COCC(=O)N1CCC2(CC1)CN(Cc1cc(F)ccc1F)[C@H](CO)c1c2c2ccc(OC)cc2n1C` gave IDE exosite inh -4.
Screening O=C(Nc1ccccc1F)N1CC(=O)N2[C@H](CO)[C@H](c3ccc(C#Cc4ccccc4)cc3)[C@H]2C1 returned IDE exosite inh inactive.
`N#C[C@H]1[C@@H](c2ccc(-c3ccncc3)cc2)[C@@H](CO)N1C(=O)Cc1ccccc1` gave IDE exosite inh inactive.
`COc1ccccc1S(=O)(=O)N1C[C@@H]2N[C@H](C1)C2c1ccc(-c2ccc(F)cc2)cc1` (some centres undefined) gave IDE exosite inh inactive.
COc1ccc(NC(=O)N2CCCCN3[C@H](C2)[C@H](c2ccc(-c4ccccc4C)cc2)[C@@H]3CO)cc1 was read as IDE exosite inh inactive.
Screening Cn1cnc(S(=O)(=O)N2CCCCN3[C@H](CO)[C@H](c4ccc(-c5ccc(F)cc5)cc4)[C@H]3C2)c1 returned IDE exosite inh inactive.
`CCN(C[C@@H]1[C@@H](c2ccccc2)[C@H](CO)N1CC1CC1)C(=O)c1ccccn1` gave IDE exosite inh inactive.
CC(C)NC(=O)N1CCCCN2[C@H](CO)[C@@H](c3ccc(C#CC4CC4)cc3)[C@H]2C1 was read as IDE exosite inh inactive.
For Cc1ccc(-c2ccc([C@@H]3[C@H]4CN(C(=O)Nc5ccccc5)CCCCN4[C@H]3CO)cc2)cc1 the results were IDE exosite inh inactive.
Screening COc1cccc(NC(=O)Nc2ccc3c(c2)C(=O)N(C)C[C@H](OC)[C@@H](C)CN[C@H](C)CO3)c1 returned IDE exosite inh inactive.
